Screens from PubChem BioAssay.
Sampled rows, rich in hits. Any-hit rate of the full collection: about 3.2%.
Sm TGR inh: blocks Schistosoma mansoni thioredoxin glutathione reductase; Q962Y6; purified TGR, DTNB reduction, TNB absorbance 405 nm; 3% of 360,000 active; Potency, µM (highest dose often 114 µM), usual class: inhibitors; further: nearly all actives have a fitted effect of over 60% in size
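First, TGR (20 nM dispensed) and NADPH were mixed with compound. Second, a 15 min room-temperature incubation followed. Third, further NADPH and then DTNB were added to start the reaction. Finally, TNB absorbance was monitored kinetically.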
AmpC inh detg: AmpC beta-lactamase inhibition with detergent present; AmpC hydrolysis of nitrocefin, absorbance 480 nm, 0.01% Triton; Potency, µM (series often up to 114 µM), most hits filed as inhibitors; P00811; AID 485294; 0.041% of 370,000 active; further: nearly all actives have a fitted effect of over 25% in size
Target sequence (P00811 whole entry, looked up): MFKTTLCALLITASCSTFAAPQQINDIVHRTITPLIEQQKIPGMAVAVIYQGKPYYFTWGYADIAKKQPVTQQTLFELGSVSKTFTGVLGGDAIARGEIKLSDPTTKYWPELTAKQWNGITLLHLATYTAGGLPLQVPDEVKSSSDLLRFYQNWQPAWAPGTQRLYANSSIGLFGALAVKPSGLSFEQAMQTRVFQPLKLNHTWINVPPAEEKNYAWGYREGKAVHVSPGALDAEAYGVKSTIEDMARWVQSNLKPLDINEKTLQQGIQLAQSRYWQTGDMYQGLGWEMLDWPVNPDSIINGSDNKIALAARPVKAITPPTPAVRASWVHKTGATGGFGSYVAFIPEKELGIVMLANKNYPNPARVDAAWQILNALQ
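20 mM phosphate pH 7.0 + 0.01% (detergent screen) or 0.0001% Triton X-100; 5.3 nM AmpC reagent; cpd preinc 15 min RT; nitrocefin (800 uM stock) to start; A480 q20 s × 4 min; Activity was normalised to no-enzyme and no-compound control wells.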
RE007 growth inh: less growth of the S. pombe RE007 Vpr strain; S. pombe RE007 Vpr strain, BacTiter-Glo ATP luminescence, 24 h; Potency, µM (series often up to 92.2 µM), actives largely listed as inhibitors; 0.21% of 360,000 active; AID 651644; active means well fitted falling curve with a large enough effect; inconclusive means small, poorly fitted or top-dose-only effect; inactive means no such curve, though single readings can be large or run the other way; further: nearly all actives have a fitted effect of over 50% in size
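Fission yeast RE007 carrying one integrated HIV-1 vpr copy, seeded at OD 0.01 in PMG+AL medium with 23 nL pinned compound. Grown 24 h at 30 degrees; viability read by BacTiter-Glo luminescence after 5 min.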
AmpC no deterg: blocks E. coli AmpC beta-lactamase in detergent-free assay; P00811; AmpC nitrocefin hydrolysis, absorbance 480 nm, 0.0001% Triton; Potency, µM (top dose mostly 57.1 µM), hits mostly inhibitors; 0.52% of 330,000 active; AID 485341; further: nearly all actives have a fitted effect of over 20% in size
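20 mM phosphate pH 7.0 + 0.01% (detergent screen) or 0.0001% Triton X-100; 5.3 nM AmpC reagent; cpd preinc 15 min RT; nitrocefin (800 uM stock) to start; A480 q20 s × 4 min; Activity was normalised to no-enzyme and no-compound control wells.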
AMA1 RON2 block: AMA1-RON2 (P. falciparum) interaction inhibition; AID 720542; AlphaScreen AMA1-biotinylated RON2 peptide binding; 0.2% of 360,000 active; Potency, µM (top dose mostly 58.2 µM), usual class: inhibitors; further: nearly all actives have a fitted effect of over 45% in size
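AMA1 (3D7) with his tag at 25 nM final met compounds first, then biotinylated RON2 peptide at 25 nM; detection used donor plus acceptor beads, 10 µg/mL apiece, read by AlphaScreen after 30 min at room temperature.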
Large screens that a line does not name were inactive. Unless noted, the call rests on the fitted dose curve; in most records, active means well fitted curve in the direction sought with a large enough effect; inconclusive means small, poorly fitted or top-dose-only effect, or another doubt; inactive means no such curve, though single readings can be large; an effect the other way counts as inactive or inconclusive.

CCCOc1ccc(N2C(=O)CC(NCCNc3ccc(S(=O)(=O)CC)cc3)C2=O)cc1 (stereo unspecified)	Sm TGR inh inconclusive
CC(C)Oc1ccc(C(=O)NC(=S)Nc2ccc(Cl)c(C(=O)O)c2)cc1	Sm TGR inh 40µM
CCOc1cc(C2C(C(=O)N3CCCCC3)=C(C)NC3=C2C(=O)CCC3)cc(Br)c1O (stereo unspecified)	Sm TGR inh 25µM
CCSc1nnc(NC(=O)/C=C/c2ccco2)s1	Sm TGR inh 22µM
CN1CCCN(C(=O)CC2(CC(=O)O)CCCC2)CC1	AmpC inh detg 28µM
Cc1cccc(N(Cc2cc(=O)[nH]c3ccccc23)C(=O)CCl)c1	Sm TGR inh inconclusive
CCCCNC(=O)CSc1nc2ccccc2nc1Cc1ccccc1	none (no result: RE007 growth inh, AmpC no deterg, AMA1 RON2 block)
CCOc1ccc(-c2c(C)nn3c(C)c(C(=O)NCc4ccc(Cl)cc4)cnc23)cc1OCC	none (no result: RE007 growth inh, AmpC no deterg, AMA1 RON2 block)
COc1ccccc1N1CCN(Cc2ccc(SC)cc2)CC1	AmpC inh detg inconclusive, AMA1 RON2 block 20µM
Cc1cccc(N(C(=O)CNC(=O)c2ccco2)C(C(=O)NC2CCCCC2)c2cccnc2)c1 (stereo unspecified)	none
Cc1nc([N+](=O)[O-])c(Br)n1CC(=O)c1cccc([N+](=O)[O-])c1	Sm TGR inh 2µM
CCCCCCN(C(=O)CCl)c1ccccc1	Sm TGR inh 2.5µM
Cn1c(C(=O)NCc2ccc(F)cc2)cc2c(=O)n(C)c3ccccc3c21	none (no result: RE007 growth inh, AmpC no deterg, AMA1 RON2 block)
CCc1nc2cccnc2n1-c1ccc(CC(=O)Nc2ccccc2Cl)cc1	none (no result: RE007 growth inh, AmpC no deterg, AMA1 RON2 block)
CC(=O)Oc1cc2c(C(=O)NCCCN3CCOCC3)c(C)oc2c2ccccc12	Sm TGR inh 35µM
O=c1ccc2nc3ccccc3sc-2c1	RE007 growth inh inconclusive, AMA1 RON2 block 14µM (no result: Sm TGR inh, AmpC inh detg, AmpC no deterg)
O=C(CSc1nnc2ccc(-c3ccco3)nn12)Nc1ccccc1F	Sm TGR inh 11µM, AmpC inh detg inconclusive
O=C(OCc1nc2ccc(Cl)cc2n1CCO)c1ccc(O)cc1	none
N#CC(=C1C=C(Br)C(=NO)C=C1Cl)c1ccc(Cl)cc1	AMA1 RON2 block 20µM (no result: Sm TGR inh, AmpC inh detg, AmpC no deterg)
O=C(OCc1ccc([N+](=O)[O-])cc1)C1CC(=O)N(CCc2ccccc2)C1 (stereo unspecified)	AmpC inh detg inconclusive
COc1ccccc1C(=O)Nc1nc2ccc(S(=O)(=O)N3CCCC3)cc2s1	none (no result: RE007 growth inh, AmpC no deterg, AMA1 RON2 block)
CC(=O)C1=C(c2cccc([N+](=O)[O-])c2)N(C(C)=O)n2c(C)nnc2S1	Sm TGR inh 22.4µM
COc1ccc(NC(=O)CN2CCN(CC(=O)Nc3ccc(OC)c(OC)c3)CC2)cc1	none
O=S(=O)(Nc1ccc(Br)cn1)c1ccc2ccccc2c1	AmpC no deterg 7.1µM
O=C(NCc1ccco1)c1ccc(-c2cccc(Cl)c2)o1	Sm TGR inh 32µM
Cc1cccc(N2CCN(C(=O)C3CC(=O)N(c4ccc5c(c4)OCCO5)C3)CC2C)c1 (stereo unspecified)	Sm TGR inh 45µM
CCOc1ccccc1CNC(=O)C1=C(C)C(=O)OC12CCN(C(C)=O)CC2	none (no result: RE007 growth inh, AmpC no deterg, AMA1 RON2 block)
COCCn1c(CN2CCN(C(c3ccccc3)c3ccccc3)CC2)nc2c1c(=O)n(C)c(=O)n2C	none
COc1ccc(OC)c(CCNc2nc3ccccc3c3nc(-c4cccnc4)nn23)c1	none (no result: RE007 growth inh, AmpC no deterg, AMA1 RON2 block)
CCN(CC)C(=O)c1sc2c(c1C)c(=O)n(-c1ccc(Cl)c(Cl)c1)c(=O)n2Cc1cc(=O)n2c(C)cccc2n1	none (no result: RE007 growth inh, AmpC no deterg, AMA1 RON2 block)
COc1ccc(NC(=O)c2cc(S(=O)(=O)N3CCCCCC3)cn2C)cc1Cl	none (no result: RE007 growth inh, AmpC no deterg, AMA1 RON2 block)
